Bioassay records deposited in PubChem BioAssay by several laboratories.
Hits are enriched below; roughly 1.1% of the tested compounds scored in any of these assays.
NTR1 ag: agonists of human NTR1, primary screen, imaging, U2OS cells, beta-arrestin-GFP, high content; Neurotensin receptor type 1 (Homo sapiens), P30989; NTR1-U2OS beta-arrestin-GFP spot imaging, agonist mode; activation, % at 20 µM; actives 0.17% (n = 330,000); AID 493036, 2011;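 active means activation at or above 40% of the spot to cytoplasm intensity ratio, with at least 20 cells analyzed; inconclusive means wells under 20 cells, flagged as cytotoxic or low count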;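 further: 0% = DMSO without peptide and 100% = 100 nM NTR1 peptide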
VLA-4 inh: inhibition in human VLA-4 binding assay, primary screen, VLA-4 allosteric modulator project, MLPCN library, flow cytometry, VLA-4 expressing cells | ligand binding flow cytometry | inhibition, % (about 7 µM as worked out from the volumes in the protocol) | actives 0.2% (n = 330,000); in the data active means inhibition above about 50%
AI-2 QS mod: Vibrio harveyi AI-2 quorum sensing modulators, primary screen, JMH597 strain, luminescence/OD600 ratio. Vibrio harveyi JMH597 AI-2 luminescence/OD600 ratio, 9 h; active compounds read low; strain lacks LuxN and CqsS sensors; 0 = neutral-control median. activity change, % at 7.5 µM. actives 0.4% (n = 300,000). AID 2094, 2009; in the data active means activity change below about -75%, passing the limit was not always enough; inconclusive means no clear call, values can overlap the other calls;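 further: luminescence divided by OD600 gain over 9 h not by final OD600 alone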
DSG3 Ab inh: inhibitors of pemphigus antibody binding to DSG3, primary screen, biochemical, bead-based, flow cytometry, scFv-GFP; AID 588358, 2011; DSG3-coupled beads, scFv-anti-DSG3-GFP binding; active compounds read low; binding (percent of control), % at 10 µM; Desmoglein-3 (Homo sapiens), P32926; actives 0.48% (n = 310,000);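 active means binding more than 3 SD below its plate's average and above zero; inconclusive means below that plate limit but binding exactly zero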;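 further: hits lower antibody fragment binding to DSG3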
JMH597 growth: Vibrio harveyi growth inhibition, confirmation, counter-screen for AI-2 quorum sensing project, JMH597 strain, OD600 absorbance; actives 1% (n = 750); 9 h; lacks LuxN and CqsS sensors; growth inhibition, % at 7.5 µM; AID 2726, 2010; shares compounds with AI-2 QS mod;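 active means every replicate shows growth inhibition above 50%; inconclusive means at least half, but not all, replicates pass that cutoff; inactive means fewer than half of replicates pass it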
BB721 lum counter: luminescence inhibition in constitutive-on V. harveyi, confirmation, counter-screen for LuxS inhibitor project, strain BB721, luminescence readout; shares compounds with AI-2 QS mod; Vibrio harveyi BB721 luminescence, 9 h; inhibition, % at 7.5 µM; actives 95% (n = 750);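 active means inhibition above about 80% in every replicate, not just on average, limit read from the data; inconclusive means at least half of replicates past the limit, but not all; inactive means fewer than half of replicates past the limit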
BB721 growth: growth inhibition of V. harveyi BB721, confirmation, cytotoxicity control for AI-2 quorum sensing inhibitors, strain BB721, absorbance OD600; shares compounds with AI-2 QS mod; Vibrio harveyi BB721 growth, 9 h; growth inhibition, % at 7.5 µM; actives 3% (n = 750);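 active means every replicate shows growth inhibition above 50%; inconclusive means at least half but not all replicates above 50% inhibition; inactive means under half of replicates above 50% inhibition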
JMH597 AI-2 mod: Vibrio harveyi AI-2 signaling luminescence modulation – JMH597 strain, confirmation. Vibrio harveyi JMH597 AI-2 quorum sensing luminescence, 9 h; luxN and CqsS knockout, AI-2 only. actives 97% (n = 750). inhibition, % at 7.5 µM. shares compounds with AI-2 QS mod. AID 2736, 2010;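 active means every replicate shows more than 75% inhibition of signal versus neutral control wells; inconclusive means half to three quarters of replicates exceed 75% inhibition; inactive means fewer than half of replicates exceed 75% inhibition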
An asterisk follows results filed as active; ? = inconclusive; / = no result shown.

SMILES | NTR1 ag | VLA-4 inh | AI-2 QS mod | DSG3 Ab inh | JMH597 growth | BB721 lum counter | BB721 growth | JMH597 AI-2 mod
O=C(/C=C/Sc1ccccc1)c1ccccc1 | 11 | 29 | -92* | 119 | 10 | 98* | 47 | 98*
O=C1CN(C(=O)COC(=O)CCCOc2ccccc2)c2ccccc2N1 | 0 | -12 | -81* | 104 | -7 | 94* | -17 | 96*
Cc1cccc(NC(=O)c2ccc([N+](=O)[O-])o2)c1C | 7 | 11 | 23 | 96 | / | / | / | /
COc1ccc(NC(=O)C2CSC(C)(C)N2C=O)cc1 (stereo unspecified) | 0 | 9 | -89* | 83 | 12 | 96* | 1 | 97*
Cc1ccccc1OCC(=O)OCC(=O)NC1CCCC1 | / | / | / | 104 | / | / | / | /
CC(C)(C)[C@@H]1C=C(C(=O)O)O[C@H](OCCCCO)C1 | -2 | / | 5 | 99 | / | / | / | /
CCc1nnc(NC(=O)CSc2ccc(-c3cccs3)nn2)s1 | -2 | 11 | -89* | 108 | -8 | 97* | 11 | 98*
COc1ccc(C(=O)N/C(=C\c2cn(S(=O)(=O)N(C)C)c3ccccc23)C(=O)N2CCCC2)cc1 | / | / | / | 108 | / | / | / | /
CCOC(=O)Cc1csc(SCC(=O)N2CCN(c3ccccc3)CC2)n1 | 2 | -2 | / | 101 | / | / | / | /
COc1cc([C@H]2OC[C@H]3[C@@H]2CO[C@@H]3c2ccc(O[C@H]3O[C@H](CO)[C@@H](O)[C@H](O)[C@H]3O)c(OC)c2)ccc1O[C@@H]1O[C@H](CO)[C@@H](O)[C@H](O)[C@H]1O | 1 | 20 | / | 106 | / | / | / | /
Cc1ccc2sc(NC(=O)CN3C(=O)c4ccccc4C3=O)nc2c1C | -2 | -13 | -95* | 91 | -29 | 95* | -44 | 97*
CCOc1ccc(C(=O)Nc2nnc(SCC(=O)NCC3CCCO3)s2)cc1OCC (stereo unspecified) | -1 | -7 | 22 | 109 | / | / | / | /
CC(C)(C)C1CCC(CN2CCC(CN3C(=O)C(=O)NC[C@@H]3Cc3ccccc3)CC2)CC1 (stereo partly specified) | / | / | / | 112 | / | / | / | /
Cc1cccc2sc(NC(=O)CN3C(=O)c4ccccc4C3=O)nc12 | 0 | 12 | -84* | / | 4 | 94* | -19 | 97*
Cc1nn(CC(=O)Nc2ccc(C(=O)N3CCCCC3)cc2)c(=O)c2ccccc12 | 1 | -6 | -82* | 103 | 7 | 93* | -11 | 94*
c1ccc(CSc2nnc(-c3cccs3)o2)cc1 | 0 | -2 | -90* | 94 | -1 | 97* | -10 | 98*
COc1ccc(S(=O)(=O)N2CCC(C(=O)N[C@H](C(=O)NC3CCCC3)C(C)C)CC2)cc1 | 1 | 3 | 10 | / | / | / | / | /
COc1ccc2oc(C(=O)OCC(=O)Nc3ccc(C(=O)N(C)C)cc3)c(C)c2c1 | 1 | 4 | 16 | 106 | / | / | / | /
Clc1ccc(-c2noc(COc3ccccc3)n2)cc1 | 7 | -5 | ? | 113 | 1 | 86* | 15 | 94*
Cc1cccc(CSc2nnc(-c3ccco3)o2)c1 | 1 | 31 | -91* | 101 | -3 | 97* | -10 | 98*
CSCCC(NC(=O)c1cccc(C)c1)C(=O)NCc1cccs1 (stereo unspecified) | -2 | -5 | / | 93 | / | / | / | /
CC(C)=CCc1c(O)cc(O)c2c1OC(c1ccc(O)cc1)CC2=O (stereo unspecified) | 6 | -23 | 43 | / | / | / | / | /
Cc1ccc(/C(O)=C2\C(=O)C(=O)N(C)C2c2ccc([N+](=O)[O-])cc2)cc1 (stereo unspecified) | 1 | 14 | -11 | 116 | / | / | / | /
N#Cc1nc(-c2ccccc2F)oc1NCc1ccccc1 | 0 | 10 | -90* | 105 | -20 | 96* | -2 | 97*
COc1ccccc1N(CC(=O)NC1CCCCC1)S(=O)(=O)c1ccccc1 | 0 | -15 | 29 | 105 | / | / | / | /
SMILES | NTR1 ag | VLA-4 inh | AI-2 QS mod | DSG3 Ab inh | JMH597 growth | BB721 lum counter | BB721 growth | JMH597 AI-2 mod
COc1cc(/C=N/NC(=O)Cn2nnc3ccccc32)ccc1O | 0 | 2 | -87* | 103 | -25 | 94* | -29 | 96*
Cc1nn(-c2ccccc2)c(=O)c2ccccc12 | 2 | 8 | 8 | 106 | / | / | / | /
CCOC(=O)C1(Cc2ccccc2Cl)CCN(S(=O)(=O)N(C)C)CC1 | 3 | 11 | 38 | 101 | / | / | / | /
Cc1ccc2[nH]cc(CCNC(=O)c3ccco3)c2c1 | 0 | 9 | 14 | 105 | / | / | / | /
c1ccc(OCc2nnc(-c3ccccc3)o2)cc1 | 0 | 8 | -88* | 122 | 14 | 97* | 27 | 97*
CSCCC(NC(=O)c1ccco1)C(=O)NCc1ccc2c(c1)OCO2 (stereo unspecified) | 1 | / | / | 102 | / | / | / | /
CCC(C(=O)Nc1c(C)cc(C)cc1C)N1CCCCCC1 (stereo unspecified) | 0 | 1 | -85* | 114 | -8 | 2 | -1 | 4
C[C@H](CO)N1C[C@H](C)[C@@H](CN(C)S(=O)(=O)c2ccc(Oc3ccccc3)nc2)OCc2cn(nn2)CCCC1=O | / | / | / | 96 | / | / | / | /
O=C(Nc1cnn(Cc2ccc(Cl)cc2)c1)c1cnccn1 | 1 | 1 | -96* | 102 | 1 | 99* | 8 | 99*
c1ccc(-c2ccc(-c3cnc4n3CCCCC4)cc2)cc1 | 4 | 24 | -86* | 106 | -5 | 84* | -22 | 90*
COc1ccc(CN=CC2=C(O)CC(C)(C)CC2=O)cc1 | -1 | -9 | -80* | 98 | 23 | 88* | 13 | 92*
COc1ccc(-c2noc(Cc3ccc(Cl)cc3)n2)cc1OC | 4 | -7 | -10 | 99 | / | / | / | /
CC(C)(C)NC(=O)CSc1nnc(NC(=O)c2ccccc2Cl)s1 | 1 | 25 | 20 | 98 | / | / | / | /
CCc1nnc(NC(=O)CSc2ccc(-c3ccccc3OC)nn2)s1 | 0 | 4 | -87* | 114 | -8 | 98* | -7 | 99*
O=C(Nc1nc(-c2ccc(Cl)s2)cs1)c1ccco1 | 8 | -18 | 1 | 92 | / | / | / | /
c1ccc(NCCCNc2ccccc2)cc1 | 0 | 4 | -81* | 105 | 0 | 93* | 4 | 93*
Cc1ccc(S(=O)(=O)NCC(=O)NCC2COc3ccccc3O2)cc1C (stereo unspecified) | 2 | 14 | / | 91 | / | / | / | /
Fc1ccc(CSc2nnc(-c3cccs3)o2)cc1 | 2 | 9 | -89* | 97 | 13 | 97* | 9 | 97*
Oc1ccc(-n2nnnc2SCc2ccccc2Br)cc1 | 4 | 7 | ? | 115 | 12 | 81* | 1 | 87*
CCCc1ccc(S(=O)(=O)N(C)S(=O)(=O)c2ccc(F)cc2)cc1 | 5 | 14 | ? | 98 | 45 | 46 | 26 | 99*
